Records with an inconclusive call do not appear. Calls of active or inactive are those of the source. Calls follow the shape of the dose curve; as a rule, active = well fitted cell-killing curve with a large enough effect; inconclusive = small, poorly fitted or top-dose-only effect, or effect the other way; inactive = no such curve, though single readings can be large or run the other way.
What was measured:
[1] = Quantitative High-Throughput drug screen in 47 multiple myeloma cell lines against the NCATS MIPE library collection: OCIMY7_PLB cell viability assay (AID 1918987); details: OCI-MY7 myeloma viability, CellTiter-Glo ATP, 48 h; viability (% of DMSO): at 45.8 µM (top of the series); also: nearly all actives have a fitted effect of over 65% in size
Outline: (§1)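 qHTS format: cells plated (500/well), pin-dosed with MIPE 4.0 compounds, kept 48 h at 37 °C. Readout was CellTiter-Glo luminescence, median RLU.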

[2] = Quantitative High-Throughput drug screen in 47 multiple myeloma cell lines against the NCATS MIPE library collection: OCIMY5_PLB cell viability assay (AID 1918988); also: nearly all actives have a fitted effect of over 65% in size
Outline: as §1

[3] = Quantitative High-Throughput drug screen in 47 multiple myeloma cell lines against the NCATS MIPE library collection: OPM1_PLB cell viability assay (AID 1918989); also: nearly all actives have a fitted effect of over 40% in size
Outline: as §1

[4] = Quantitative High-Throughput drug screen in 47 multiple myeloma cell lines against the NCATS MIPE library collection: SKMM1_PLB cell viability assay (AID 1919863); details: SKMM1 myeloma viability, CellTiter-Glo ATP, 48 h; viability: active compounds read low; also: nearly all actives have a fitted effect of over 35% in size
Outline: as §1

[5] = Quantitative High-Throughput drug screen in 47 multiple myeloma cell lines against the NCATS MIPE library collection: U266_ATCC cell viability assay (AID 1919864); also: nearly all actives have a fitted effect of over 35% in size
Outline: as §1

[6] = Quantitative High-Throughput drug screen in 47 multiple myeloma cell lines against the NCATS MIPE library collection: XG6_PLB cell viability assay (AID 1919865); also: nearly all actives have a fitted effect of over 40% in size
Outline: as §1

[7] = Quantitative High-Throughput drug screen in 47 multiple myeloma cell lines against the NCATS MIPE library collection: XG1_PLB cell viability assay (AID 1919866); also: nearly all actives have a fitted effect of over 35% in size
Outline: as §1

[8] = Quantitative High-Throughput drug screen in 47 multiple myeloma cell lines against the NCATS MIPE library collection: VP6_DJ cell viability assay (AID 1919867); also: nearly all actives have a fitted effect of over 40% in size
Outline: as §1

[9] = Quantitative High-Throughput drug screen in 47 multiple myeloma cell lines against the NCATS MIPE library collection: UTMC2_PLB cell viability assay (AID 1919868); details: CellTiter-Glo ATP luminescence, 48 h; viability (% of DMSO control): at 45.8 µM (top of the series); also: nearly all actives have a fitted effect of over 55% in size
Outline: as §1

[10] = Quantitative High-Throughput drug screen in 47 multiple myeloma cell lines against the NCATS MIPE library collection: PE2_PLB cell viability assay (AID 1919869); also: nearly all actives have a fitted effect of over 35% in size
Outline: as §1
Potency is read from the fitted curve at half-maximal effect.

O=C(Nc1cccc(Nc2ncc(Br)c(NCCc3cnc[nH]3)n2)c1)N1CCCC1
active: Potency [1] 3720 nM | Potency [2] 14800 nM | Potency [3] 1870 nM | Potency [4] 23500 nM | Potency [5] 16600 nM | Potency [6] 590 nM | Potency [7] 372 nM | Potency [8] 2640 nM | Potency [9] 662 nM | Potency [10] 2960 nM

COc1cc(OC)cc(-c2ccc3ncc4ccc(=O)n(-c5ccc(N6CCNCC6)c(C(F)(F)F)c5)c4c3c2)c1
active: Potency [1] 1180 nM | Potency [2] 1320 nM | Potency [3] 4690 nM | Potency [4] 13200 nM | Potency [5] 11800 nM | Potency [6] 833 nM | Potency [7] 526 nM | Potency [8] 2640 nM | Potency [9] 2960 nM | Potency [10] 3320 nM

C[C@H](NCc1ccc2c(c1)nc(NC(=O)c1ccc(-c3cn[nH]c3)s1)n2CCc1ccccc1)C(C)(C)C
active: Potency [1] 418 nM | Potency [2] 833 nM | Potency [3] 1180 nM | Potency [4] 2960 nM | Potency [5] 1480 nM | Potency [6] 935 nM | Potency [7] 743 nM | Potency [8] 526 nM | Potency [9] 935 nM | Potency [10] 1050 nM

O=C1NC(=O)C(=Cc2ccc3nccc(-c4ccncc4)c3c2)S1
active: Potency [1] 66.2 nM | Potency [2] 526 nM | Potency [3] 74.3 nM | Potency [4] 590 nM | Potency [5] 418 nM | Potency [6] 83.3 nM | Potency [7] 33.2 nM | Potency [8] 132 nM | Potency [9] 37.2 nM | Potency [10] 46.9 nM

COc1cc2c(cc1O)CCC1C2CC[C@@]2(C)C1CC[C@@H]2O (stereo not given in full)
active: Potency [1] 469 nM | Potency [2] 1180 nM | Potency [3] 5260 nM | Potency [4] 833 nM | Potency [5] 13200 nM | Potency [6] 469 nM | Potency [7] 662 nM | Potency [8] 2640 nM | Potency [9] 935 nM | Potency [10] 3720 nM

CC(C)C[C@H](NC(=O)[C@@H](NC(=O)c1cccc(-c2ccccc2)n1)[C@@H](C)O)B(O)O
active: Potency [1] 14.8 nM | Potency [2] 13.2 nM | Potency [3] 13.2 nM | Potency [4] 74.3 nM | Potency [5] 14.8 nM | Potency [6] 13.2 nM | Potency [7] 18.7 nM | Potency [8] 9.3 nM | Potency [9] 166 nM | Potency [10] 11.8 nM

COc1ccc(S(=O)(=O)Nc2cc(-c3c(O)ccc4ccccc34)c(O)c3ccccc23)cc1
active: Potency [1] 2640 nM | Potency [2] 20900 nM | Potency [3] 9350 nM | Potency [4] 20900 nM | Potency [5] 2350 nM | Potency [6] 5900 nM | Potency [7] 5260 nM | Potency [8] 9350 nM | Potency [9] 16600 nM | Potency [10] 1480 nM

C=CC(=O)Nc1ccc2ncnc(Nc3ccc(OCc4cccc(F)c4)c(Cl)c3)c2c1
active: Potency [1] 105 nM | Potency [2] 52.6 nM | Potency [3] 209 nM | Potency [4] 6620 nM | Potency [5] 14800 nM | Potency [6] 14.8 nM | Potency [7] 66.2 nM | Potency [8] 264 nM | Potency [9] 743 nM | Potency [10] 590 nM

COc1cc(C)c(Sc2cnc(NC(=O)c3ccc(CNC(C)C(C)(C)C)cc3)s2)cc1C(=O)N1CCN(C(C)=O)CC1 (stereo not given)
active: Potency [1] 3320 nM | Potency [2] 16600 nM | Potency [3] 16600 nM | Potency [4] 20900 nM | Potency [5] 14800 nM | Potency [6] 14800 nM | Potency [7] 16600 nM | Potency [8] 8330 nM | Potency [9] 3320 nM | Potency [10] 14800 nM

CN(C)CC(=O)N1CCC(c2ccc(NC(=O)c3ncc(C#N)[nH]3)c(C3=CCCCC3)c2)CC1
inactive: viability [4] 127%
active: Potency [1] 9350 nM | Potency [2] 26400 nM | Potency [3] 20900 nM | Potency [5] 8330 nM | Potency [6] 18700 nM | Potency [7] 16600 nM | Potency [8] 23500 nM | Potency [9] 18700 nM | Potency [10] 20900 nM

C[C@@]12C(=O)OC(=O)[C@@]1(C)C1CCC2O1
active: Potency [1] 743 nM | Potency [2] 2960 nM | Potency [3] 372 nM | Potency [4] 7430 nM | Potency [5] 1660 nM | Potency [6] 4180 nM | Potency [7] 2640 nM | Potency [8] 2350 nM | Potency [9] 46.9 nM | Potency [10] 2640 nM

CCS(=O)(=O)Nc1ccc2[nH]c(O)c(C(=Nc3ccc(CN4CCCCC4)cc3)c3ccccc3)c2c1
active: Potency [1] 66.2 nM | Potency [2] 2090 nM | Potency [3] 332 nM | Potency [4] 5900 nM | Potency [5] 5900 nM | Potency [6] 3320 nM | Potency [7] 1320 nM | Potency [8] 590 nM | Potency [9] 93.5 nM | Potency [10] 469 nM

Cc1ncc(-c2ccnc(Nc3ccc(S(C)(=O)=O)cc3)n2)n1C(C)C
active: Potency [1] 833 nM | Potency [2] 3320 nM | Potency [3] 2350 nM | Potency [4] 5260 nM | Potency [5] 3320 nM | Potency [6] 1870 nM | Potency [7] 1480 nM | Potency [8] 1870 nM | Potency [9] 3320 nM | Potency [10] 2350 nM

— PubChem BioAssay (NCATS)
